test system: HepG2; experiment: GSK_TCMDC: Percent inhibition of human HepG2 cell line. Test compounds present at 10uM.; type: functional

First: Br.CCC(CCON1C(N)=NC(N)=NC1(C)C)c1ccc(Cl)cc1 (stereo not given)
Second: COc1ccc2[nH]c(C)cc(=NN=Cc3ccc(Cl)cc3)c2c1
The Inhibition of the first is higher: 66% for the first, 2% for the second.

First: COc1ccc(CNC2CCN(C)CC2)cc1-c1ccc(S(=O)(=O)NCc2ccccc2)c(C)c1.O=C(O)C(F)(F)F
Second: CN1CCC(NCc2ccc(-c3cccc(-c4nc5ccccc5[nH]4)c3)cc2)CC1.O=C(O)C(F)(F)F
The Inhibition of the first is higher: 81% for the first, 50% for the second.

Compared with `CC(Cc1ccc(NS(=O)(=O)c2ccc(CC(C)NCCc3cccc(Cl)c3)cc2)cc1)NCCc1cccc(Cl)c1` (stereo not given), `Fc1cccc(Nc2nc(NCCc3ccc(Cl)cc3)nc(Nc3cccc(F)c3)n2)c1` is lower in Inhibition: 12% for the first, 0% for the second.

Compared with `COc1cc(NC(=O)c2ccc(-c3ccc(C(C)=O)cc3)s2)ccc1OCCN1CCCC1`, `COc1ccc(N2CCN(CCc3ccc(NC(=O)c4ccc([N+](=O)[O-])cc4)cc3)CC2)c(OC)c1` is higher in Inhibition: 31% for the first, 45% for the second.

Going from `CCOC(=O)c1ccc(Nc2cc(Nc3ccc(C(=O)OCC)cc3)nc(C)n2)cc1` to `CC(CN(C)C)C(=O)Nc1cccc(-c2ccc(-c3nc4ccccc4[nH]3)s2)c1` (stereo not given), the Inhibition rises from 4% to 13%.

First: O=C(O)C(F)(F)F.O=S(=O)(NC1CCN(c2ccnc3ccccc23)C1)c1ccc(OC(F)(F)F)cc1 (stereo not given)
Second: Cc1c(Oc2ccc(-n3ccnc3)cc2)ncnc1N1CCC2(CC1)CNCc1ccccc12.O=C(O)C(F)(F)F
The Inhibition of the first is higher: 34% for the first, 26% for the second.

Compared with `COc1cc(NC(=O)CCCN2CCN(c3cccc(Cl)c3Cl)CC2)ccc1N1CCN(C(C)C)CC1.Cl`, `COc1ccc(C(=O)N[C@@H](CC(C)C)C(=O)NC2CC[C@@H](C)N(C(=O)Nc3ccc(Cl)cc3)CC2=O)cc1OCCN1CCOCC1` (stereo not given in full) is lower in Inhibition: 31% for the first, 5% for the second.

Going from `COc1ccc2c(c1)OC(C)(C)CC2=NOS(=O)(=O)c1ccc(C)cc1` to `COc1ccc(-n2ccnc2SCC(=O)Nc2cccc(C(F)(F)F)c2)c(OC)c1`, the Inhibition falls from 10% to 0%.

Going from `Cc1cccc2nc(-c3ccc(-c4ccc(CN5CCN(c6ccncc6)CC5)cc4)cc3)[nH]c12.O=C(O)C(F)(F)F` to `CC1CN(Cc2ccc(-c3cccc(-c4nc5cc(F)ccc5[nH]4)c3)cc2)CC(C)O1.O=C(O)C(F)(F)F` (stereo not given), the Inhibition falls from 98% to 28%.

First: O=C(C=Cc1ccc(Cl)c(Cl)c1)NCCCCCN1CCC(CCNC(=O)C(c2ccccc2)c2ccccc2)CC1
Second: CN1CCN(CCCCCCNc2c3ccccc3nc3ccccc23)CC1.Cl
The Inhibition of the first is higher: 61% for the first, 35% for the second.

Going from `Cc1[nH]c2ccc(C#N)cc2c(=O)c1Br` to `CCCCCCNC(=O)C1Cc2c([nH]c3ccc(Br)cc23)C2(CCN(CCc3ccccc3)CC2)N1` (stereo not given), the Inhibition rises from 2% to 36%.

Going from `Nc1cccc(CNCc2ccc(-c3ccc(-c4nc5cc(F)ccc5[nH]4)s3)cc2)c1.O=C(O)C(F)(F)F` to `Cc1cccc2nc(-c3ccc(-c4cccc(CN5CC(C)OC(C)C5)c4)s3)[nH]c12.O=C(O)C(F)(F)F` (stereo not given), the Inhibition falls from 12% to 6%.

Going from `CCN(CCCN1CCCCC1)c1cc(C)nc(Nc2cc(C)ccc2C)n1.O=C(O)C(F)(F)F` to `COc1ccc(CNCCc2cccs2)cc1-c1ccc(S(=O)(=O)NCCN2CCCC2)s1.O=C(O)C(F)(F)F`, the Inhibition rises from 34% to 41%.

Compared with `CC[C@H](NC(=O)c1c(N)c(-c2sccc2Cl)nc2ccccc12)c1ccccc1`, `CCNc1cc(C(=O)N[C@@H](Cc2ccccc2)[C@H](O)CNCCc2ccccc2)cc(N2CCCCS2(=O)=O)c1.Cl` is higher in Inhibition: 0% for the first, 14% for the second.

Compared with `O=C(O)C(F)(F)F.Oc1ccc(CCNc2nc(NCc3ccccc3-c3cccc(Cl)c3)nc(N3CCNCC3)n2)cc1`, `Cl.Oc1ccc(C2CNCCc3c2cc(O)c(OCc2ccccc2)c3Cl)cc1` (stereo not given) is lower in Inhibition: 15% for the first, 14% for the second.

First: Cl.O=C(C=Cc1cccc(F)c1)NC1CCC(CCN2CCc3ccc(-c4cnccn4)cc3CC2)CC1 (stereo not given)
Second: COc1ccccc1C1CCN(C2CCC(NC(=O)/C=C/c3cccc(Cl)c3)CC2)CC1 (stereo not given)
The Inhibition of the first is lower: 51% for the first, 54% for the second.

Going from `c1cc2[nH]c(CCc3nc4cc(C5=NC6CCCCC6N5)ccc4[nH]3)nc2cc1C1=NC2CCCCC2N1` (stereo not given) to `N#Cc1ccc(-c2nc(CO)c(C(=O)NCCCCN3CCC(c4ccc5c(c4OCC(N)=O)CCCC5)CC3)s2)cc1`, the Inhibition rises from 3% to 9%.

Going from `CCOC(=O)c1cn(CC)c2cc(F)c(OC3CC4CCC3(C)C4(C)C)cc2c1=O` (stereo not given) to `COc1cc(C(=O)N2N=C(c3c(-c4ccccc4)c4cc(Br)ccc4[nH]c3=O)CC2c2cccc([N+](=O)[O-])c2)cc(OC)c1OC` (stereo not given), the Inhibition rises from 0% to 1%.

First: N=C(N)NC(=O)Nc1ccc(Cl)c(Cl)c1
Second: O=C(c1cc(C(=O)Nc2ccc(F)cc2)c(=O)n(-c2ccc(F)cc2)c1)c1cc(Cl)ccc1O
The Inhibition of the first is higher: 29% for the first, 13% for the second.

Compared with `Cc1c(C)n(C2CCCCC2)c2ncnc(OC3CCN(CC(=O)NC4CC4)CC3)c12`, `Cc1ccc(C(=O)Nc2cc(C(F)(F)F)cc(C(F)(F)F)c2)cc1[N+](=O)[O-]` is lower in Inhibition: 21% for the first, 17% for the second.
